Screening results (PubChem)
SW480 rereplic: induces DNA re-replication in SW480 colon adenocarcinoma cells; SW480 DNA re-replication, Hoechst DNA content imaging, 48 h; AID 624297; actives 1.8% (n = 340,000); Potency, µM (highest dose often 46.1 µM), inactives show at the highest dose re-replication activation, usual class: activators; note: % of control where 0% means no effect; nearly all actives have a fitted effect of over 55% in size
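Quantitative HTS format with DMSO vehicle controls; 48 hr drug incubation at 37 C, then 40 min Hoechst staining and scanning imager measurement at 405 nm excitation.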
HT1080 IDH1KD tx: toxicity to HT-1080 IDH1 knockdown cells (counter line) | HT-1080 IDH1 knockdown viability, ATP luminescence, 48 h | Potency, µM (top dose mostly 46.1 µM), without a hit: top-dose activity, negative = toxicity, most hits filed as cytotoxic | actives 2% (n = 360,000) | AID 686971;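 note: 0% = DMSO wells and -100% = cell-free medium wells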
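Using the IDH1-knockdown HT-1080 line run in the same batch and compound series as the NT line, viability after 48 h at 37 °C was determined by CellTiter-Glo luminescence and expressed as % activity.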
HT1080-NT tox: kills 2HG-producing HT-1080-NT fibrosarcoma cells; HT-1080-NT fibrosarcoma viability, CellTiter-Glo ATP luminescence, 48 h; Potency, µM (series often up to 46.1 µM), inactives show top-dose activity, negative = less viability, actives largely listed as cytotoxic; actives 1.6% (n = 360,000); AID 686970;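 note: NT is the 2HG producing partner of a matched IDH1 knockdown line; 0% = DMSO-treated cells and -100% = media-only wells without cells; nearly all actives have a fitted effect of over 55% in size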
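Read-out is CellTiter-Glo luminescence after 10 minutes at room temperature, following 48 hours' compound treatment of HT-1080-NT cells (750 cells/well, RPMI, 5% FBS, 37 degrees C).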
KB-3-1 tox: KB-3-1 parental cell cytotoxicity. KB-3-1 viability, CellTiter-Glo ATP luminescence, 72 h. Potency, µM (titrated, usually from 46.1 µM), actives largely listed as cytotoxic. actives 1.4% (n = 400,000). AID 1347075; note: % is set by controls: 0 for no effect and ±100 for the full control effect; nearly all actives have a fitted effect of over 60% in size
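Viability of parental KB-3-1 cells, measured by CellTiter-Glo luminescence, followed a 72 h incubation at 37 °C with pinned compounds in phenol-red-free DMEM containing 10% FBS.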
KB-V1 MDR tox: KB-V1 MDR subline cytotoxicity; KB-V1 MDR cells viability, CellTiter-Glo, 72 h; Potency, µM (top dose mostly 46.1 µM), hits mostly cytotoxic; actives 3.4% (n = 400,000); AID 1347076; note: % is set by controls: 0 for no effect and ±100 for the full control effect; nearly all actives have a fitted effect of over 60% in size
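KB-V1 MDR subline cells in DMEM (phenol-red free, 10% FBS) exposed to compounds in qHTS concentration series for 72 h at 37 degrees C. Viability read by CellTiter-Glo luminescence; concentration-effect curves fitted after normalization and correction.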
MCF10A rerep: induces DNA re-replication in MCF 10a normal breast cells | MCF 10A DNA re-replication, Hoechst nuclear intensity, 48 h | Potency, µM (series often up to 46.1 µM), for the others: at the top dose activity, positive = re-replication, actives largely listed as activators | actives 2.9% (n = 350,000) | AID 624296; note: % of control where 0% means no effect; nearly all actives have a fitted effect of over 50% in size
An asterisk follows results filed as active; i = inactive; u = inconclusive; x = no result shown; [ ] = another dose, or the depositor's remark. Sampled rows, rich in hits. Any-hit rate of the full collection: about 8%. Calls come from the whole dose curve; as a rule, active = well fitted curve in the direction sought with a large enough effect; inconclusive = small, poorly fitted or top-dose-only effect, or another doubt; inactive = no such curve, though single readings can be large; an effect the other way counts as inactive or inconclusive. Potency is the fitted concentration of half-maximal effect.

SMILES | SW480 rereplic | HT1080 IDH1KD tx | HT1080-NT tox | KB-3-1 tox | KB-V1 MDR tox | MCF10A rerep
Cc1cccc(NC(=O)c2ccc(N(C)C3CCCCC3)c([N+](=O)[O-])c2)n1 | 1% | u | -23% | u | 2.6µM* | 18%
COc1ccc(C(=O)/C=C/NCc2ccc(C)cc2)cc1 | 21µM* | 3% | -19% | i | i | 13µM*
COc1cc(-c2cnc3c(NC=O)cc(-c4ccsc4)cn23)cc(OC)c1OC | x | u | u | 0.82µM* | 1.3µM* | x
COc1ccc(OCc2nc3c4c(ncn3n2)-c2ccccc2CC42CCCC2)cc1 | 7% | 13% | 5% | i | 12µM* | -40%
CC1Oc2ccccc2N(CC(=O)NCCc2ccccc2)C1=O (stereo not drawn) | -5% | -2% | 0% | i | 16µM* | -5%
O=C(CNc1cccc(C(F)(F)F)c1)Nc1cccc(S(=O)(=O)N2CCCC2)c1 | 2% | -15% | -8% | u | u | 12%
Cc1ccccc1-c1noc(CSc2nc(-c3ccc(F)cc3)cc(=O)[nH]2)n1 | x | x | x | i | i | x
Cc1nn2c(-c3ccncc3)nnc2c2ccccc12 | 6% | 12% | 13% | i | i | -17%
CCC(=NC(C)c1ccccc1)c1c(O)n(C)c(=O)n(C)c1=O (stereo not drawn) | -10% | -26% | -19% | u | 2.6µM* | 24%
N#C/C(N=Nc1ccccc1O)=N\Nc1ccccc1O | 2%[9.22 µM] | 9.2µM* | 21µM* | 16µM* | u | u
Cc1c(Cl)c(=O)oc2cc(OC(C)C)ccc12 | -2% | -2% | 2% | i | 21µM* | 0%
COc1ccc(NC(=O)CN(C)C(=O)c2csc3c2CCCC3)cc1 | -3% | 12% | 2% | i | u | 3%
Cc1ccc2nc(COc3ccccc3NC(=O)C(C)(C)C)cc(=O)n2c1 | x | x | x | i | i | x
O=C(NN1C(=O)C2C3c4ccccc4C(c4ccccc43)C2C1=O)c1ccc(Cl)cc1 (stereo not drawn) | -8% | 0% | -5% | i | 16µM* | 7%
O=Nc1ccc(O)c2ncccc12 | u | u | 12µM* | 21µM* | 23µM* | 13%
Cc1sc2ncn(CC(=O)NCCCC(=O)N3CCCCC3)c(=O)c2c1C | 6% | -7% | -6% | i | i | -19%
O=C(O)c1ccccc1C(=O)NNc1ccc(F)cc1 | -1% | 8.2µM* | u | i | i | u
CCCCCCc1cc2cc(-c3nnc(-c4ccc(C)cc4)o3)c(=O)oc2cc1O | x | x | x | i | i | x
O=C(O)c1ccccc1-c1nnc2c(Cl)cc(C(F)(F)F)cn12 | -1% | 10% | -5% | i | u | 0%
COc1cccc(OC)c1C(=O)Nc1cccc(S(=O)(=O)Nc2ccccc2Cl)c1 | -1% | 1% | 0% | i | i | 11%
CCOC(=O)c1c(NC(=O)c2cc3nc(-c4ccccc4)cc(C(F)(F)F)n3n2)sc2c1CCC(C)C2 (stereo not drawn) | x | x | x | i | i | x
C=CCOc1nc2c(c(=O)n(Cc3ccc(Cl)c(Cl)c3)c(=O)n2C)n1C | 1% | 7% | 5% | i | u | u
CCOc1ccc(NC(=O)CN(C)C(=O)c2ccc(COc3ccccc3)cc2)cc1OCC | 1% | -7% | -5% | i | 9.2µM* | 5%
N#CCC(=O)Nc1sc2c(c1C(N)=O)CCCC2 | -1% | 10% | 17% | i | i | 23µM*
COc1ccccc1[C@@H]1C(c2ccccc2)=NN(c2ccccc2)[C@H]1C(=O)N1CCOC1=O | u | -4% | -6% | i | i | u
SMILES | SW480 rereplic | HT1080 IDH1KD tx | HT1080-NT tox | KB-3-1 tox | KB-V1 MDR tox | MCF10A rerep
N#CCC1c2ccccc2CCN1C(=O)Nc1ccc(C(F)(F)F)cc1 (stereo not drawn) | -14% | u | u | i | i | 4%
CC(C)N(C)c1ncnc2c1ncn2[C@H]1CN(Cc2ccncc2)C[C@@H](CO)O1 | x | 1% | 3% | i | i | x
Cc1ccc(S(=O)(=O)N2CCN(C(=O)COC(=O)C3CCC3)CC2)cc1 | 6.5µM* | 15% | -3% | i | i | -1%
CCCCn1c(=O)nc2n(-c3ccccc3C)c3ccccc3cc-2c1=O | u | 9% | 8% | i | 10µM* | 1%
CCn1c(SCC(=O)NC2CCCCC2)nc2c(c1=O)SC(C)C2 (stereo not drawn) | -2% | 4% | -5% | i | 2.3µM* | 0%
O=C(Cn1c(=O)n(-c2ccc(F)c(Cl)c2)c(=O)c2sc3ccccc3c21)NC1CCCC1 | x | x | x | i | i | x
CCc1nnc(NS(=O)(=O)c2ccc(N=Cc3c(C)[nH]n(-c4ccc(C)c(C)c4)c3=O)cc2)s1 | -1% | 21µM* | u | u | u | 12%
CCOc1cc(/C=C2\N=C(SC(C)C(N)=O)N(c3ccc(OC(F)F)cc3)C2=O)ccc1O (stereo not drawn) | 18µM* | u | u | i | i | 10µM*
CC1=NN(c2ccccc2)C(=O)/C1=C\c1cn(CCC#N)nc1-c1ccc(Cl)cc1 | -37% | -6% | 0% | i | i | 1%
COc1ccc(-c2cc(C)no2)cc1S(=O)(=O)NCc1ccco1 | x | x | x | i | u | x
O=c1[nH]cnc2c1c(-c1ccccc1)cn2-c1ccccc1 | -6% | 15% | 13% | i | u | -2%
NS(=O)(=O)c1ccc(NN=C2CCN(Cc3ccccc3)CC2)c([N+](=O)[O-])c1 | -3% | -9% | 1% | i | i | -7%
CC(=O)c1ccc(-c2cnc3c(NC=O)cc(-c4ccc(S(C)(=O)=O)cc4)cn23)cc1 | x | 6.5µM* | u | i | i | x
COc1ccccc1NS(=O)(=O)c1cccc(NC(=O)Nc2ccccc2)c1 | u | -9% | -9% | u | 21µM* | 17%
Cc1ccc(C(C)C)c(OCc2ccc(C(=O)Nc3ccc(S(N)(=O)=O)cc3C)o2)c1 | x | x | x | i | i | x
COc1cc(/C=N/O)cc(Br)c1OC | 1% | 2% | 0% | i | i | 11%
O=C(NC1CCCCCC1)C1c2ccccc2C(=O)N1Cc1ccco1 (stereo not drawn) | -5% | 9% | 6% | i | 21µM* | -9%
Cc1nnc(C)c2c(C)n(-c3ccccc3N)c(C)c12 | 21µM* | 0% | -17% | i | i | 1%
CCCCCCn1c(COc2ccccc2F)nnc1SCC(=O)N1c2ccccc2NC(=O)C1(C)C | u | u | -2%[9.24 µM] | u | u | 21µM*
